Reference: PubChem BioAssay (NCI)
About 79,000 compounds went through this panel and 15% of them were active in at least one assay; those are over-represented in the sample as a whole. Values without a mark were called inactive. Active and inactive are the calls of the source. Cut-off read from the data, not from the text of the source: active = growth inhibition above about 70%; inactive = the rest.

Experiments:
[1] = NCI Yeast Anticancer Drug Screen. Data for the rad50 strain (AID 155);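 note: 0% = growth of vehicle-only cultures of the same strain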; conditions: S. cerevisiae rad50 strain growth inhibition; at 50.0 µM; hits give high values
How it was run: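 Growth of the mutant yeast was measured after compound exposure and referenced to vehicle-treated cultures.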

[2] = NCI Yeast Anticancer Drug Screen. Data for the mec2-1 strain (AID 157); conditions: S. cerevisiae mec2-1 strain, at 50.0 µM, hits give high values
How it was run: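 Growth inhibition is read against vehicle-treated controls after compound exposure of the mec2-1 yeast strain, which is defective in DNA damage repair or cell cycle control.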

[3] = NCI Yeast Anticancer Drug Screen. Data for the sgs1 mgt1 strain (AID 161);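 note: 0% = growth of cultures given vehicle only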; conditions: S. cerevisiae sgs1 mgt1 strain, at 50.0 µM, hits give high values
How it was run: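 Percent growth inhibition was derived by comparing compound-exposed mutant yeast with vehicle-exposed cultures. The strain carries alterations in DNA damage repair.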

[4] = NCI Yeast Anticancer Drug Screen. Data for the cln2 rad14 strain (AID 165);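 note: 0% = growth equal to vehicle treated cultures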; conditions: S. cerevisiae cln2 rad14 strain, at 50.0 µM, hits give high values
How it was run: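 Growth inhibition, relative to vehicle-treated controls, is the read-out. The test organism is a yeast strain with defined genetic alterations, cln2 rad14.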

[5] = NCI Yeast Anticancer Drug Screen. Data for the bub3 strain (AID 167); conditions: S. cerevisiae bub3 mutant strain, at 50.0 µM, hits give high values
How it was run: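 Whole-cell yeast assay. The mutant strain was incubated with compounds, and growth inhibition was determined by comparison with vehicle-treated cells.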

[6] = NCI Yeast Anticancer Drug Screen. Data for the mlh1 rad18 strain (AID 175); conditions: S. cerevisiae mlh1 rad18 strain growth inhibition; at 50.0 µM; hits give high values
How it was run: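 Cells of a genetically altered yeast strain, deficient in DNA damage repair, were treated with compound. Their growth was then compared with that of vehicle-treated cultures to give inhibition.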

Row | Compound | growth inhibition [1] | growth inhibition [2] | growth inhibition [3] | growth inhibition [4] | growth inhibition [5] | growth inhibition [6]
1 | CCOC(=O)C(Cc1ccc([N+](=O)[O-])cc1)NC(=O)CC1c2ccccc2-c2ccccc21 (stereo not drawn) | -10.1% | 1.05% | 3.4% | -35% | -9.9% | -8.95%
2 | CC1OCC2OC(C)OC(C(C3C(=O)CC(C)(C)CC3=O)C3C(=O)CC(C)(C)CC3=O)C2O1 (stereo not drawn) | 17.4% | 6.3% | 19.2% | -8.3% | 26.2% | 22.8%
3 | CCOC(=O)CCC1(C(=O)OC)C(=O)CCCCCCCC1C(=O)OC (stereo not drawn) | -1.85% | -5.65% | 20.3% | 20.6% | 19.4% | 7.3%
4 | Cn1c([N+](=O)[O-])cnc1/C=C1\CCc2cc(OCCN3CCCC3)ccc2C1=O | 30.4% | 24.3% | 36.4% | 21.6% | -2% | 38.3%
5 | C=CCC(OC(=O)CC)c1ccc2c(c1)OCO2 (stereo not drawn) | 7.3% | -11.6% | 5% | 4.05% | 9.3% | -11.9%
6 | OC(c1ccccc1)(c1ccccc1)c1nc2ccccc2[nH]1 | 2.7% | -1.75% | 14.2% | -19.8% | -0.1% | -0.9%
7 | O=C(Nc1cccc2ccccc12)ON1C(=O)c2ccccc2C1=O | -6.6% | -39.6% | -0.1% | 12.5% | -5.7% | -2.4%
8 | O=S(CC(O)(c1ccccc1)c1ccccc1)c1ccccc1 (stereo not drawn) | 6.55% | 14.4% | 18% | 36.2% | 30.9% | 23.5%
9 | CC1(C)CC(C(N)=O)C(=O)O1 (stereo not drawn) | -17.4% | -4.15% | -21.6% | -25.9% | 5.1% | -2.4%
10 | CCOC(=O)c1ncn2c1[nH]c(=S)c1ccccc12 | -14.8% | -19.1% | -11.2% | -0.95% | -17.9% | -2.05%
11 | CCOC1OC(C(O)CO)C(O)C1O (stereo not drawn) | -16.9% | -18.8% | 5.25% | -39.9% | -18% | -17%
12 | COC/C=C(\C)CC/C=C(\C)CCC=C(C)C | -8.2% | 0.95% | -1.2% | 22.6% | -27.3% | 2.95%
13 | OCCNCc1ccc2c(c1)OCO2 | -4.1% | 3.85% | -9.5% | -4.85% | -5.25% | 1.4%
14 | CC1(C2(C)Nc3ccccc3O2)Nc2ccccc2O1 (stereo not drawn) | 10.2% | 8.35% | 9.95% | -36.8% | 3.65% | 9.05%
15 | Clc1ccc(CSc2ccc3nncc(SCc4ccc(Cl)cc4Cl)c3c2)c(Cl)c1 | 36% | 5.8% | 15.1% | 36.8% | 15.1% | 17.6%
16 | COc1c(N)c(C)nc(Cl)c1C#N | -10.1% | 2.95% | -2.7% | -1.05% | -0.75% | 8.9%
17 | CCc1c(Cl)c(Cl)c(Cl)c(Cl)c1Cl | 2.95% | 2.35% | 4.15% | -42.5% | -2.9% | 13.8%
18 | Nc1ncnc2c1nc(-c1ccccc1)n2C1OC(CO)C(O)C1O (stereo not drawn) | 27.4% | 35.2% | -10.7% | 9.75% | 35.5% | 34.4%
19 | NC(N)=NS(=O)(=O)c1ccc(NC(=O)c2ccc(Cl)c3c(Nc4ccc(S(=O)(=O)N=C(N)N)cc4)c4ccccc4nc23)cc1 | 32.2% | 31.6% | 30.9% | 34.5% | 10.2% | 29.1%

Row | Compound | growth inhibition [1] | growth inhibition [2] | growth inhibition [3] | growth inhibition [4] | growth inhibition [5] | growth inhibition [6]
20 | CC(=O)OCC(OC(C)=O)C(OC(C)=O)C(OC(C)=O)C(OC(C)=O)C(C=O)OC(C)=O (stereo not drawn) | -31.6% | -1.7% | 11.7% | -37.2% | -1.25% | -7.95%
21 | C=C[C@@]1(C)CC(=O)[C@]2(O)[C@@]3(C)[C@@H](O)CCC(C)(C)[C@@H]3[C@H](O)[C@@H](OC(C)=O)[C@@]2(C)O1 | 0.2% | -4.4% | -5.75% | 9.2% | -4.15% | -68%
22 | CCC(C#N)C1=CCCCCC1 (stereo not drawn) | 31.8% | 3.75% | 19.4% | 11.7% | 4.6% | 20.6%
23 | CN(C)c1ccc(-c2cc(C(=O)O)c3cc(I)ccc3n2)c(Cl)c1 | 45.9% | 30.6% | 36.5% | 51.4% | 46.1% | 35.8%
24 | O=C(CN(Cc1ccccc1)Cc1ccccc1)NC(=O)c1ccccc1 | 4.5% | -7.9% | 8.45% | -36.4% | 9.55% | -10.4%
25 | O=C(Nc1ccc(S(=O)(=O)N2CCCCC2)cc1)OC1CCCCC1 | 16.4% | 3.75% | -4.2% | 23.6% | 30.9% | -5.45%
26 | CC(N)C(=O)NC(C(=O)O)C(C)C (stereo not drawn) | -2.4% | -2.55% | -16.1% | -14.7% | 0.3% | -23.4%
27 | CC(C(=O)O)c1ccc(-n2nnc3c(=O)[nH][nH]c(=O)c32)cc1 (stereo not drawn) | -16.2% | -8.4% | -12.6% | -17.3% | 2.8% | -5.7%
28 | CN(C)S(=O)(=O)c1ccc(Cl)cc1 | -1.65% | -4.4% | 2.7% | 0.3% | -0.2% | -9.3%
29 | CCOC(=O)C1=C(O)c2ccccc2S(=O)(=O)N1C (tested in a mixture with another compound) | 4.05% | 20.3% | 14% | -18.9% | -25.6% | 0%
30 | Cc1ccc(NC(=O)CCc2nnc3s/c(=C\c4cccc([N+](=O)[O-])c4)c(=O)n23)cc1 | -31.4% | -8.45% | -10.6% | 14% | 10.7% | 3.3%
31 | CC(=O)OCc1cc2c(cc1CNCc1ccccc1)OCO2 | 12.5% | -2.15% | 7.25% | -31.4% | 5% | 7.25%
32 | CCCCCCCCCCCCCCNCCCCCCCCCCCCCC | 21% | -9% | 23.8% | 32.2% | 17.1% | 17.4%
33 | OCCN(CCO)c1cc(/C=C/c2c3ccccc3cc3ccccc23)nc2ccccc12 | 94.2% (active) | 95.9% (active) | 96.1% (active) | 94.8% (active) | 96.5% (active) | 95.7% (active)
34 | NC(=O)C12C3C4C1C1C2C3C41C(N)=O (stereo not drawn) | 29.1% | 12.4% | -1.7% | 16.5% | -5.8% | 20.6%
35 | C1COCCN2CCOCCOCCN(CCO1)CCOCC2 | 3.6% | 11.2% | -0.25% | 12.7% | 23.6% | 23.7%
36 | O=C(O)CCc1ccc(O)c(O)c1 | 19.6% | 2.5% | 11.8% | 13.3% | 2.8% | -21.8%
37 | COc1ccc(N=NN(C(C)=O)c2ccccc2)cc1 | 2.85% | 10.2% | 35.5% | -5.75% | -1% | 19.1%
38 | CC1CCCc2c(CC3CC(=O)NC(=O)C3)nc(N)nc21 (stereo not drawn) | 6.75% | 5.25% | -18.8% | -7.85% | -4.7% | -23.4%
